Source: PubChem (National Center for Advancing Translational Sciences (NCATS))
Hits are enriched below; roughly 9.2% of the tested compounds scored in any of these assays.
ALDH1A1 inh – inhibitors of human aldehyde dehydrogenase 1A1; P00352; Purified ALDH1A1, NADH fluorescence, propionaldehyde substrate; Potency, µM (highest dose often 75.3 µM), without a hit: top-dose activity, negative = inhibition, usual class: inhibitors; hit rate 7.3% among 220,000; AID 1030;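 further: plate controls were no enzyme wells and a reference inhibitor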
Target sequence (P00352 whole entry, looked up): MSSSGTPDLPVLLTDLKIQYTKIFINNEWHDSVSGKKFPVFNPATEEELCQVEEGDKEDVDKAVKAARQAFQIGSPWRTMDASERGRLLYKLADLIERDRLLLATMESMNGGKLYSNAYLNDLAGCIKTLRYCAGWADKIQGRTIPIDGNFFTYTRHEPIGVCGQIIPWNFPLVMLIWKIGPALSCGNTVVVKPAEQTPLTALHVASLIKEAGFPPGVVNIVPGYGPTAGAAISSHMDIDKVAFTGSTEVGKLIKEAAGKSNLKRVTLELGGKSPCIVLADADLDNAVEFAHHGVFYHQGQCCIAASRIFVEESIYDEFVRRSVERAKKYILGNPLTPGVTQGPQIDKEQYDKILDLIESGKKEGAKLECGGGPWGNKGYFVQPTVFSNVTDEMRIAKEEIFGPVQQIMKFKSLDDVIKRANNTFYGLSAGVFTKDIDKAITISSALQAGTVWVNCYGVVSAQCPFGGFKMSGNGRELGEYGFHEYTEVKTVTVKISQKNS
JMJD2E inh – inhibitors of human JMJD2E histone demethylase | hit rate 1.6% among 230,000 | JMJD2E catalytic domain, FDH-coupled NADH fluorescence (FDH is formaldehyde dehydrogenase) | Potency, µM (highest dose often 57.1 µM), without a hit: top-dose activity change, negative = inhibition, hits mostly inhibitors | B2RXH2 | AID 2147;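 further: 0% = wells with enzyme and -100% = buffer wells without enzyme; nearly all actives have a fitted effect of over 50% in size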
HTT ATP protect – Huntington cell model cytoprotection by ATP luminescence; Potency, µM (top dose mostly 56.4 µM), inactives show cytoprotection (ATP increase), most hits filed as activators; AID 1471; PC12 HTT-Q103 induced, cytoprotection, ATP luminescence, 40 h; hit rate 0.14% among 230,000; active means well fitted curve in the direction sought with a large enough effect; inconclusive means small, poorly fitted or top-dose-only effect, or another doubt; inactive means no such curve, though single readings can be large; an effect the other way counts as inactive or inconclusive; further: % of control where 0% means no effect; nearly all actives have a fitted effect of over 45% in size
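Stable PC12 Q103-GFP cells in serum-supplemented, phenol red-free DMEM; induction by tebufenozide at 100 nM final; compound dose series; cell viability quantified luminescently from ATP.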
HttQ103 aggreg – reduces HttQ103-GFP aggregates in PC12 cells. PC12 HttQ103-GFP aggregates, Acumen cytometry, 40 h. Potency, µM (series often up to 46.1 µM), inactives show at the highest dose activity change, negative = inhibition, usual class: inhibitors. hit rate 1.1% among 220,000; active means well fitted curve in the direction sought with a large enough effect; inconclusive means small, poorly fitted or top-dose-only effect, or another doubt; inactive means no such curve, though single readings can be large; an effect the other way counts as inactive or inconclusive; further: on the % scale 0 is the no-effect control and ±100 the full control effect; nearly all actives have a fitted effect of over 60% in size
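PC12 cells with ecdysone-inducible HTT exon1 Q103-GFP, induced by 100 nM tebufenozide, given compounds in a concentration series. GFP aggregates (1–25 um, 6 SD above background) counted in lysates by laser-scanning cytometry, 488 nm excitation.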
HPGD block – blocks human HPGD enzyme activity. P15428. purified HPGD, NADH fluorescence kinetic, PGE2 substrate. Potency, µM, inactives show at the highest dose activity change, negative = inhibition, usual class: inhibitors. hit rate 4.3% among 150,000; further: on the % scale 0 is the no-effect control and ±100 the full control effect
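NADH formation kinetics: reaction with 30 uM PGE2 and 1 mM NAD+ (final), 20 nM enzyme, Tris-HCl pH 8 with Tween 20, after 15 min compound preincubation at room temperature. Fluorescence change, last versus first of five reads.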
Lamin A splicing – modulators of lamin A splicing. HeLa LMNA splicing GFP/RFP minigene ratio, 48 h. Potency, µM (series often up to 46.1 µM), inactives show at the top dose ratio change, negative = inhibition, hits mostly inhibitors. hit rate 0.01% among 200,000. AID 1487; active means well fitted inhibition curve with a large enough effect in the signal ratio, with a control signal flat, not every such curve was filed as active; inconclusive means small, poorly fitted or top-dose-only effect, or effect the other way, or a change in a side signal; the % refers to the signal ratio; further: on the % scale 0 is the no-effect control and ±100 the full control effect
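S3 HeLa cells stably expressing lamin A-EGFP splicing minigene plus DsRed2, 600 cells/well, 48 h compound exposure at 37C. Laser-scanning cytometry; analysed as GFP (500-530 nm)/RFP (575-640 nm) total intensity ratio; 0.5% DMSO vehicle.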
Starred values were filed as active, the others as inactive; ? = inconclusive; . = no result shown; ! = not confirmed by another sample; [ ] = dose if it differs, or a comment. Unless noted, the call rests on the fitted dose curve; in most records, active means well fitted inhibition curve with a large enough effect (not every such curve was filed as active); inconclusive means small, poorly fitted or top-dose-only effect, or another doubt; inactive means no such curve, though single readings can be large or run the other way. Potency means the concentration at half of the fitted maximal effect.

SMILES	ALDH1A1 inh	JMJD2E inh	HTT ATP protect	HttQ103 aggreg	HPGD block	Lamin A splicing
O=C(O)Cc1cnc[nH]1	-10%	14µM*	-21%	.	5%	-8%
COC[C@H]1OC(=O)c2coc3c2[C@@]1(C)C1=C(C3=O)C2CCC(=O)[C@@]2(C)C[C@H]1OC(C)=O (stereo partly specified)	28µM*!	-2%	-150%	.	35µM*!	?
CCc1ccc(CCN2CCCCC2)nc1	-4%[13.5 µM]	.	10%[10 µM]	.	-6%	.
O=C(NC1(C(F)(F)F)Oc2ccc(Cl)cc2O1)N1CCC2(CC1)OCCO2 (stereo unspecified)	?	16µM*	-59%	-3%	-11%	?
COc1cccc(-c2nc(CS(=O)CC(=O)N3CCC4(CC3)OCCO4)c(C)o2)c1 (stereo unspecified)	35µM*	-20%	-10%	8%	-13%	-3%
CCN(CC)C(=O)c1ccc(NC(=O)Cn2nc(C)c3ccccc3c2=O)cc1	?	0%	27%	12%	10µM*	-8%
COc1ccc(O)c(CN2CCCC(C(=O)c3sccc3C)C2)c1 (stereo unspecified)	13µM*	6%	21%[10 µM]	27%[9.22 µM]	.	-27%[46 µM]
Oc1cc(Cl)c(Cl)c(Cl)c1Cl	1%	.	-86%	.	?	.
C=C(C)C1CCC(C)=CC1c1c(O)cc(O)cc1CCCCC (stereo unspecified)	-13%	.	-363%	.	-4%	.
C=CCc1cc(C=C2C(=O)NC(=O)NC2=O)cc(OC)c1OCc1ccc(C(=O)O)cc1	11µM*	?	-23%	-14%	.	.
N#C/C(=C\c1ccc(O)cc1)C(=O)O	?	?	.	.	?	-3%
O=C1NC(=O)C(=Cc2ccc(-c3ccccc3[N+](=O)[O-])o2)C(=O)N1	.	20µM*	-4%[10 µM]	-14%[9.22 µM]	.	.
O=C(CCl)c1ccc(Oc2ccc(C(=O)CCl)cc2)cc1	.	.	-22%	11%	.	.
Cn1cc(C(=O)c2ccccc2)c2ccccc21	-10%	-2%	-14%	3%	-14%	-7%
O=C1/C(=C/c2cccnc2)SC(=NCc2ccccc2)N1Cc1ccccc1	0.56µM*	-3%	-44%	?	.	?
CN1C(=O)CCS(=O)(=O)[C@H]1c1ccc(Cl)cc1	4%	-1%	4%	.	0%	.
O=[N+]([O-])c1cc(Cl)c(Cl)c(Cl)c1	?	.	4%	.	-3%	.
CNC(=O)Oc1cccc(-c2cn3cc(OC(=O)NC)ccc3n2)c1	?	?	.	23%	?	-7%
CC(O)C(C)OC(=O)[C@@H]1C[C@@H]2c3cccc4c3c(cn4C(C)C)C[C@H]2N(C)C1 (stereo partly specified)	1.8µM*!	?	-44%	.	-16%	-22%
COc1cc(C2c3cc4c(cc3C(OC(C)=O)[C@H]3COC(=O)C23)OCO4)cc(OC)c1OC (stereo partly specified)	-6%	-11%	.	.	-4%	?
CCC(C)n1c(O)c(/C=N/Nc2ccccc2)c(=O)[nH]c1=S (stereo unspecified)	3.5µM*	-3%	8%[10 µM]	-8%	-23%	?
COc1cc(O)c(C(=O)c2ccccc2)cc1S(=O)(=O)O	13µM*	.	?	5%	-1%	?
COc1cc(/C=C2\C(=O)NC(=O)N(CCc3ccc(F)cc3)C2=O)ccc1O	13µM*	-27%	6%[10 µM]	9%	13µM*	0%
C[C@H](N)c1cccc(Cl)c1Cl	.	.	-8%[1.9 µM]	.	.	.
CCN=C=NCCCN(C)C	-1%[13.5 µM]	.	0%[10 µM]	.	0%	.
SMILES	ALDH1A1 inh	JMJD2E inh	HTT ATP protect	HttQ103 aggreg	HPGD block	Lamin A splicing
c1ccc2c([C@@H]3CCN(CCN4CCOCC4)C3)c[nH]c2c1	-2%[13.5 µM]	.	2%[10 µM]	.	-2%	.
Oc1cc(O)c2c(c1)OC(c1cc(O)c(O)c(O)c1)C(O)C2 (stereo unspecified)	?	1.4µM*	-58%	.	16µM*	.
CC(C)[C@]1(NC(=O)[C@@H]2C=C3c4cccc5[nH]cc(c45)C[C@H]3N(C)C2)O[C@@]2(O)C3CCCN3C(=O)[C@H](Cc3ccccc3)N2C1=O (stereo partly specified)	?	?	-12%[1.9 µM]	.	?	.
O=C(Nc1ccc(Cl)cc1)Nc1ccc(Cl)c(Cl)c1	.	.	-83%	11µM*	.	?
O=C(O[C@@H]1Cc2c(O)cc(O)cc2O[C@@H]1c1cc(O)c(O)c(O)c1)c1cc(O)c(O)c(O)c1	.	8.9µM*	.	.	.	12%[46 µM]
Cc1ccc(Sc2ccc(C=C3C(=O)N(C)C(=O)N(C)C3=O)o2)cc1	4.5µM*	8%	-28%	10%	.	.
CN(C)/C=c1\sc2c(C#N)cc(C(=O)c3ccc(Br)cc3)n2c1=O	2µM*	5%	-17%[10 µM]	-11%	-12%	4%
CC(C)(C)C(=O)C1C(=O)c2ccccc2C1=O	16µM*	.	-52%	.	-11%	.
COc1cc(CCN)c(OC)c(OC)c1	8%[13.5 µM]	.	-6%[10 µM]	.	-2%	.
CCOc1cc(C=C2C(=O)NC(=O)NC2=O)cc([N+](=O)[O-])c1O	28µM*	8%	-3%[10 µM]	-3%[9.22 µM]	.	.
Nc1ccccc1O.O.O=C(O)[C@H]1[O][Sb][O][C@H]1C(=O)O	3.2µM*	.	22%[10 µM]	.	-6%	.
COC(=O)NC(=C(Cl)Cl)P(=O)(c1ccccc1)c1ccccc1	.	6%	-8%[10 µM]	-11%[9.22 µM]	.	.
C/C=C/C/C=C/CCC(=O)[C@H]1O[C@H]1C(N)=O	?	.	-201%	.	.	.
N#CC1(c2ccccc2)CCN(C2CC(=O)N(c3ccc4c(c3)OCO4)C2=O)CC1 (stereo unspecified)	8.9µM*	4%	-15%	-32%[9.22 µM]	.	.
COc1ccc(CN2C(=O)NC(=O)/C(=C/c3ccoc3)C2=O)cc1	.	-20%	-20%[10 µM]	-16%[9.22 µM]	.	.
CCN1C[C@]2(C)CC[C@H](O)[C@@]34C5C[C@@H]6[C@@H](OC)C[C@@](O)(C5[C@H]6O)[C@@H](CC23)[C@@H]14 (stereo partly specified)	-12%	1%	11%	.	3%	.
COc1ccc(C(C)=O)cc1CC(C(=O)c1ccc(F)cc1)N(C)C (stereo unspecified)	4%	7%	14%[10 µM]	8%	-19%	-7%
O=C(O)[C@H]1[C@H](C(=O)O)[C@H]2CC[C@@H]1O2	.	.	4%[1.9 µM]	.	.	.
Fc1ccc(C(OCCN2CCN(C/C=C/c3ccccc3)CC2)c2ccc(F)cc2)cc1	-14%	.	-174%	.	.	.
CC/C(=C\C=C\[C@@H]1C=C[C@@H]2CCC[C@H]2[C@@H]1C(=O)c1ccc[nH]1)[C@@H]1O[C@@H]([C@@H](C)C(=O)O)CC[C@@H]1C	-9%	?	-35%[10 µM]	11µM*	-7%	?
